Several values for one entry are separate records, joined by “and”; a condition that tells them apart may be missing. Identical values can stand only once. Screen size: about 5,500 compounds; about 2,000 (36%) were called active. Inconclusive results (about 18%) are left out. Cut-off read from the data, not from the text of the source: active = normalized growth mostly below about 0.91 (no sharp cut-off); inconclusive = no clear call, values can overlap the other calls; inactive = mostly above about 0.92. The list shows a part of the results.
Assay: chemical genetic growth profiling, strain panel (AID 1159580);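 note: tested at 20 µM; growth read once vehicle control cultures reached saturation at 30 °C; 1 = growth at the plate median or of vehicle wells; lower values mean less growth of the strain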
Conditions: S. cerevisiae deletion strains, growth OD

Measured: normalized growth

CCCc1nc(C(C)(C)O)c(C(=O)OCc2oc(=O)oc2C)n1Cc1ccc(-c2ccccc2-c2nn[nH]n2)cc1
inactive: locus YAL013W, strain DEP1, hits give low values 0.99 | locus YAL021C, strain ccr4, hits give low values 0.976 | locus YAL026C, strain drs2, hits give low values 0.966 | locus YAL030W, strain snc1, hits give low values 0.955 | locus YBL061C, strain skt5, hits give low values 0.979 | locus YBR009C, strain hhf1, hits give low values 1 | locus YBR021W, strain FUR4, hits give low values 0.987 | locus YBR023C, strain chs3, hits give low values 0.961 | locus YBR171W, strain sec66, hits give low values 0.957 | locus YBR229C, strain ROT2, hits give low values 0.989 | locus YBR231C, strain swc5, hits give low values 0.974 | locus YBR279W, strain paf1, hits give low values 0.973 | locus YCL011C, strain gbp2, hits give low values 0.945 | locus YCL016C, strain dcc1, hits give low values 0.994 | locus YCL029C, strain bik1, hits give low values 0.982 | locus YCL069W, strain vba3, hits give low values 0.987 | locus YCR088W, strain abp1, hits give low values 0.977 | locus YDL005C, strain med2, hits give low values 0.983 | locus YDL035C, strain GPR1, hits give low values 1 | locus YDL040C, strain nat1, hits give low values 0.976 | locus YDL074C, strain BRE1, hits give low values 1.01 | locus YDL101C, strain DUN1, hits give low values 0.991 | locus YDL134C, strain PPH21, hits give low values 0.986 | locus YDL185W, strain tfp1, hits give low values 0.983 | locus YDL192W, strain arf1, hits give low values 0.985 | locus YDR001C, strain nth1, hits give low values 0.945 | locus YDR069C, strain doa4, hits give low values 0.956 | locus YDR101C, strain arx1, hits give low values 0.994 | locus YDR137W, strain rgp1, hits give low values 0.943 | locus YDR150W, strain NUM1, hits give low values 1 | locus YDR159W, strain sac3, hits give low values 0.933 | locus YDR162C, strain NBP2, hits give low values 1 | locus YDR195W, strain ref2 0.922 | locus YDR297W, strain sur2, hits give low values 0.981 | locus YDR318W, strain mcm21, hits give low values 0.994 | locus YDR334W, strain swr1, hits give low values 0.945 | locus YDR335W, strain msn5, hits give low values 0.952 | locus YDR388W, hits give low values 0.987 | locus YDR392W, strain spt3, hits give low values 1.02 | locus YDR502C, strain sam2, hits give low values 0.986 | locus YEL003W, strain gim4, hits give low values 0.972 | locus YEL037C, strain rad23, hits give low values 0.968 | locus YEL061C, strain CIN8 (second series), hits give low values 0.955 | locus YEL061C, strain CIN8, hits give low values 1.01 | locus YER015W, strain faa2, hits give low values 0.99 | locus YER016W, strain bim1, hits give low values 0.967 | locus YER110C, hits give low values 0.985 | locus YER111C, strain swi4, hits give low values 0.965 | locus YER155C, strain BEM2 (second series), hits give low values 0.906 | locus YER155C, strain BEM2, hits give low values 1.02 | locus YER167W, strain BCK2, hits give low values 0.99 | locus YFR010W, strain ubp6, hits give low values 0.967 | locus YGL078C, strain dbp3, hits give low values 0.99 | locus YGL086W, strain mad1, hits give low values 0.986 | locus YGL167C, strain pmr1, hits give low values 0.957 | locus YGL173C, strain kem1, hits give low values 0.985 | locus YGL227W, strain vid30, hits give low values 0.96 | locus YGL240W, strain doc1, hits give low values 0.949 | locus YGL248W, strain PDE1, hits give low values 0.99 | locus YGL253W, strain hxk2, hits give low values 0.962 | locus YGR078C, strain PAC10, hits give low values 1.02 | locus YGR135W, strain pre9, hits give low values 0.995 | locus YGR229C, strain SMI1, hits give low values 1 | locus YGR252W, strain gcn5, hits give low values 1.02 | locus YHR013C, strain ard1, hits give low values 0.978 | locus YHR027C, strain rpn1, hits give low values 0.973 | locus YHR030C, strain SLT2, hits give low values 0.99 and 0.967 | locus YHR079C, strain IRE1 (second series), hits give low values 0.984 | locus YHR079C, strain IRE1, hits give low values 0.954 | locus YHR094C, strain hxt1, hits give low values 0.989 | locus YHR129C, strain ARP1, hits give low values 0.987 | locus YHR142W, strain chs7, hits give low values 1 | locus YHR200W, strain rpn10, hits give low values 0.981 | locus YIL066C, strain RNR3, hits give low values 0.994 | locus YIL073C, strain SPO22, hits give low values 1.02 | locus YIL125W, strain kgd1, hits give low values 0.989 | locus YIR030C, strain dcg1, hits give low values 0.982 | locus YJL092W, strain hpr5, hits give low values 0.982 | locus YJL095W, strain BCK1 (second series), hits give low values 0.973 | locus YJL095W, strain BCK1, hits give low values 0.987 and 0.988 | locus YJL115W, strain asf1, hits give low values 0.967 | locus YJL129C, strain trk1, hits give low values 0.965 | locus YJL134W, strain LCB3, hits give low values 0.994 | locus YJL154C, strain vps35, hits give low values 0.966 | locus YJL164C, strain tpk1, hits give low values 0.996 | locus YJL166W, strain qcr8, hits give low values 0.966 | locus YJL168C, strain set2, hits give low values 0.997 | locus YJL187C, strain SWE1 (second series), hits give low values 0.987 | locus YJR043C, strain POL32, hits give low values 0.997 | locus YJR066W, strain TOR1, hits give low values 0.931 | locus YJR075W, strain HOC1, hits give low values 1.01

Reference: PubChem BioAssay AID1159580 (chemical genetic matrix, 2015)
